# Test results published in ChEMBL document CHEMBL1961873, “Compounds: GSK PKIS; Assays: Nanosyn kinase panel” (2012).
# Key:
# [1] = target: T1, Mitogen-activated protein kinase 12 (Homo sapiens) (UniProt P53778); conditions: at 1 µM;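 note: values are averaged p38gamma kinase inhibition readings, compounds tested at 1 µM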
# T1 sequence (whole entry): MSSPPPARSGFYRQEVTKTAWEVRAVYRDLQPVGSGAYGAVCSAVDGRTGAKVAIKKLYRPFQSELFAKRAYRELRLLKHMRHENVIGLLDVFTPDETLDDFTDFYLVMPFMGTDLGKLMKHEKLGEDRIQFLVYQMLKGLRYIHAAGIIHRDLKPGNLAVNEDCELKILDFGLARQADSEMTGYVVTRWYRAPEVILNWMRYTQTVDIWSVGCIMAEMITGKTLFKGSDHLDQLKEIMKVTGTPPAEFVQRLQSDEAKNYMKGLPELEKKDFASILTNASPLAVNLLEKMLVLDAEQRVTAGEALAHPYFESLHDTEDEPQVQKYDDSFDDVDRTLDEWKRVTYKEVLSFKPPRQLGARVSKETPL
# [2] = target: SRSF protein kinase 1 (Homo sapiens) (UniProt Q96SB4); conditions: at 0.1 µM
# Sequence of SRSF protein kinase 1 (Homo sapiens) (Q96SB4 whole entry, canonical isoform): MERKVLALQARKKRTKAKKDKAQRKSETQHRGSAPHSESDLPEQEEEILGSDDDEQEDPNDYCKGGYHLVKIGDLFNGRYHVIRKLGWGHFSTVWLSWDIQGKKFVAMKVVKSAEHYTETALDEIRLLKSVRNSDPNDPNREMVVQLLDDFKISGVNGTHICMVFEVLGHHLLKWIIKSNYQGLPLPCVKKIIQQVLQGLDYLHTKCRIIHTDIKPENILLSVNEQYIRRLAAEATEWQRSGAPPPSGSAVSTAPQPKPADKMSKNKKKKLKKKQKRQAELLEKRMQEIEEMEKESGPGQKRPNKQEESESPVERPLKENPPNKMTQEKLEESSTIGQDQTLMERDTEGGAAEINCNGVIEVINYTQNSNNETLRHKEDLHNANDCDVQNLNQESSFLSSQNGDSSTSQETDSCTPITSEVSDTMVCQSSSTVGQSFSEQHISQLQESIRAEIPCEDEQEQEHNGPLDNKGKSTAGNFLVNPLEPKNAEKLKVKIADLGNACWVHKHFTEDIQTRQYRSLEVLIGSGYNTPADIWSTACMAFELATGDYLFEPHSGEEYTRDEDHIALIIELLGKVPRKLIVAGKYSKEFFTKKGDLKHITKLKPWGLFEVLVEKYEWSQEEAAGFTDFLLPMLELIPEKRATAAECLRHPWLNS
# [3] = target: SRSF protein kinase 1 (Homo sapiens) (UniProt Q96SB4); conditions: at 1 µM
# [4] = target: Phosphatidylinositol 4,5-bisphosphate 3-kinase catalytic subunit alpha isoform (Homo sapiens) (UniProt P42336); conditions: at 0.1 µM
# Sequence of Phosphatidylinositol 4,5-bisphosphate 3-kinase catalytic subunit alpha isoform (Homo sapiens) (P42336 whole entry, canonical isoform): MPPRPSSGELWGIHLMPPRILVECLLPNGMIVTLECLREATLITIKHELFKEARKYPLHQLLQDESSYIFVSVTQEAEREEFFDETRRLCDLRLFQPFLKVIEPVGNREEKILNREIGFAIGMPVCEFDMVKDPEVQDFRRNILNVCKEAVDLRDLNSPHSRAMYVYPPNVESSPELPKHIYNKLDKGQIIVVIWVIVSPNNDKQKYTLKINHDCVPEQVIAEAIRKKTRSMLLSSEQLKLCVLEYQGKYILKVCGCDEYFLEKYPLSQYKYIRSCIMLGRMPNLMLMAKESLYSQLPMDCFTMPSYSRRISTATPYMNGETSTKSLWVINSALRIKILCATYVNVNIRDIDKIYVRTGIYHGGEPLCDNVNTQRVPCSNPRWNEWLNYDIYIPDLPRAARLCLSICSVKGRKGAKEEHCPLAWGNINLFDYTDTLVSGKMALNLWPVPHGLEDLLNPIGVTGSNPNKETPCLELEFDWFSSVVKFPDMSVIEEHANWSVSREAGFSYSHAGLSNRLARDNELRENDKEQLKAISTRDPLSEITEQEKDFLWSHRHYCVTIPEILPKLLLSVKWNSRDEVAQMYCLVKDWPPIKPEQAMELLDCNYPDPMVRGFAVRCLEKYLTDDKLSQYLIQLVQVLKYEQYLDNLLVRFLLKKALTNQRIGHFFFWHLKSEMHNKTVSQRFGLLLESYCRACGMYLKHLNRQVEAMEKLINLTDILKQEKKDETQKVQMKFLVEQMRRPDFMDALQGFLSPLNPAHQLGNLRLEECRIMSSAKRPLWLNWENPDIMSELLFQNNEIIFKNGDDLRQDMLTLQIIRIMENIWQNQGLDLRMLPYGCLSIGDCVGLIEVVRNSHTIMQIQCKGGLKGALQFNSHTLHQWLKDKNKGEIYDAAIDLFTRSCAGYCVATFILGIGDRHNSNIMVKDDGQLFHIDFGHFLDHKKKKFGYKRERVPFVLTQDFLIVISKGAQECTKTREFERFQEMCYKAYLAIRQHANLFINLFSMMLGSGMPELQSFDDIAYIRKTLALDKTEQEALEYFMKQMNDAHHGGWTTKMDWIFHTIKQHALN
# [5] = target: Phosphatidylinositol 4,5-bisphosphate 3-kinase catalytic subunit alpha isoform (Homo sapiens) (UniProt P42336); conditions: at 1 µM
# [6] = target: T2, Phosphatidylinositol 4,5-bisphosphate 3-kinase catalytic subunit delta isoform (Homo sapiens) (UniProt O00329); conditions: at 0.1 µM
# T2 sequence (whole entry): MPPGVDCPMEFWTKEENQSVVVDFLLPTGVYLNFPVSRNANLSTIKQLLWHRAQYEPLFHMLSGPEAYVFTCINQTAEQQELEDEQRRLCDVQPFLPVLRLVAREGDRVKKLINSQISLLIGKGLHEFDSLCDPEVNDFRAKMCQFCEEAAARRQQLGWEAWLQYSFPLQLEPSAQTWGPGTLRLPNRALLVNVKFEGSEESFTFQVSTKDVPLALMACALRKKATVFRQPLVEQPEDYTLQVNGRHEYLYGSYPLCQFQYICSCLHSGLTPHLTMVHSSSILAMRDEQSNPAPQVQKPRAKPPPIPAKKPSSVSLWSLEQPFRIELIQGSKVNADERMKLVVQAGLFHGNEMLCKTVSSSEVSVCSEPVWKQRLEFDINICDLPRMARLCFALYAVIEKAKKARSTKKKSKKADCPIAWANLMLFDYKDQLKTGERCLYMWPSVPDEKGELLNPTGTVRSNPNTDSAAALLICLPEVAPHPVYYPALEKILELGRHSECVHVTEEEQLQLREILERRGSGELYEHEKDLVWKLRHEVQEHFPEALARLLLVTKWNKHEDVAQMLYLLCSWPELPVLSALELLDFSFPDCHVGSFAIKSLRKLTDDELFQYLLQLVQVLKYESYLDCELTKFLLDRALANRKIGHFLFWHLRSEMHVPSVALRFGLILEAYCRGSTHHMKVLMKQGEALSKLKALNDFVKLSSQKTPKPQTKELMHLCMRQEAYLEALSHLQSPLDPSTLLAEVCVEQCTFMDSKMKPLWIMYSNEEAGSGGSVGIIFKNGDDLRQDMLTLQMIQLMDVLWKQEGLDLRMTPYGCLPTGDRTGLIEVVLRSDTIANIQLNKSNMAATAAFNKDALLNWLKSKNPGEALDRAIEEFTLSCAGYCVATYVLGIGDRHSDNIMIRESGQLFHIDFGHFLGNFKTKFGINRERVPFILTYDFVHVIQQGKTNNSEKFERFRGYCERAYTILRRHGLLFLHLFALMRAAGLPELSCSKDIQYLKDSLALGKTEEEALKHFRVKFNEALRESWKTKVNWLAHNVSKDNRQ
# [7] = target: T2, Phosphatidylinositol 4,5-bisphosphate 3-kinase catalytic subunit delta isoform (Homo sapiens); conditions: at 1 µM
# [8] = target: Phosphatidylinositol 4-kinase beta (Homo sapiens) (UniProt Q9UBF8); conditions: at 0.1 µM
# Sequence of Phosphatidylinositol 4-kinase beta (Homo sapiens) (Q9UBF8 2-816 limits assumed): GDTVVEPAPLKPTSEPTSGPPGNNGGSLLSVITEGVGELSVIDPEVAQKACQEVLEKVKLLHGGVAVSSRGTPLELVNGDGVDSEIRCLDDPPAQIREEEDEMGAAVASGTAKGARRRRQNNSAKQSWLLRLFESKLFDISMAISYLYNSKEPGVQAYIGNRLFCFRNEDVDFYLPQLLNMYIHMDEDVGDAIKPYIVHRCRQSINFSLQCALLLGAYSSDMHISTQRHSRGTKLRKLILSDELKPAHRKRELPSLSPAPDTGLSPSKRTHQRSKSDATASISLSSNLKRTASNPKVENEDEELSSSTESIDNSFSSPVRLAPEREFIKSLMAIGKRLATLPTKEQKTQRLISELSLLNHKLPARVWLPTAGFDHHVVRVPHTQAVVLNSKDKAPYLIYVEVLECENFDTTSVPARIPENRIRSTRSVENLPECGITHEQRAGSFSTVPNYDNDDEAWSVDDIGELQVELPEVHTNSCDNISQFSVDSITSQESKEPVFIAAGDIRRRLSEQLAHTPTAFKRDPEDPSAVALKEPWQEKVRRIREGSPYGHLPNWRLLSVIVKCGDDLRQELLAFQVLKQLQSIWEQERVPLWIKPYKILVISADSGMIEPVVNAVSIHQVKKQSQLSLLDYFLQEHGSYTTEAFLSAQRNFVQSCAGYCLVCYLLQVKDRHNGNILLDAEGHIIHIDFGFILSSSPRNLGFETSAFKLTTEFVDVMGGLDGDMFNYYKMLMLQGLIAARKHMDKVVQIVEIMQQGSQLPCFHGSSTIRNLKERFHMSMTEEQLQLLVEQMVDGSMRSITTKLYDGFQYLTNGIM
# [9] = target: Phosphatidylinositol 4-kinase beta (Homo sapiens) (UniProt Q9UBF8); conditions: at 1 µM
# [10] = target: Sphingosine kinase 1 (Homo sapiens) (UniProt Q9NYA1); conditions: at 0.1 µM
# Sequence of Sphingosine kinase 1 (Homo sapiens) (Q9NYA1 whole entry): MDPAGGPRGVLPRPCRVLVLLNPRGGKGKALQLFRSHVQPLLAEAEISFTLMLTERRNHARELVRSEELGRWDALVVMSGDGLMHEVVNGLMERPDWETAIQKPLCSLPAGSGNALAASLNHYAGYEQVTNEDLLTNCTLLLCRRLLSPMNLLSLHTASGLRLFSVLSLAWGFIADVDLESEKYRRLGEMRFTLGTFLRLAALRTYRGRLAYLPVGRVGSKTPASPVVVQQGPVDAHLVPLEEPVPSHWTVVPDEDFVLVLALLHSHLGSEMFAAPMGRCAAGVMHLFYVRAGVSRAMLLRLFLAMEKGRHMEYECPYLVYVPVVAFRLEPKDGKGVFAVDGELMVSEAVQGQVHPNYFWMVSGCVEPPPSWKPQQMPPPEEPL
# [11] = target: Sphingosine kinase 1 (Homo sapiens) (UniProt Q9NYA1); conditions: at 1 µM
# [12] = target: T3, Sphingosine kinase 2 (Homo sapiens) (UniProt Q9NRA0); conditions: at 0.1 µM
# T3 sequence (whole entry): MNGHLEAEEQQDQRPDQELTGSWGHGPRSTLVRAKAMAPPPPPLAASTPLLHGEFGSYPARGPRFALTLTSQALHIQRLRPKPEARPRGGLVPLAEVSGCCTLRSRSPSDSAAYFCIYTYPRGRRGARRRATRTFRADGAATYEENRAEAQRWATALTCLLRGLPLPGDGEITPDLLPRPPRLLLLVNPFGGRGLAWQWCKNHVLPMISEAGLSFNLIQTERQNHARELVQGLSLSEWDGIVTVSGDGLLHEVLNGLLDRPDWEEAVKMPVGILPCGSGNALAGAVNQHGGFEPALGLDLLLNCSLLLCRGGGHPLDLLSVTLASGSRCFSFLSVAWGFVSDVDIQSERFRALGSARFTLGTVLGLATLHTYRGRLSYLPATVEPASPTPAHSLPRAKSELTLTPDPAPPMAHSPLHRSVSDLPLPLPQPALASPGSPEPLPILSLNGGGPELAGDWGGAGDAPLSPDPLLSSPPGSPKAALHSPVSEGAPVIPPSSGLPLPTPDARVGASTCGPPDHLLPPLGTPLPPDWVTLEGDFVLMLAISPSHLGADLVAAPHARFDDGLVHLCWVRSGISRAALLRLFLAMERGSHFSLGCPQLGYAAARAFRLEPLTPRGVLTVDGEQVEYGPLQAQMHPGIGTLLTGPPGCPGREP
# [13] = target: T3, Sphingosine kinase 2 (Homo sapiens); conditions: at 1 µM
# [14] = target: Casein kinase II subunit alpha (Homo sapiens) (UniProt P68400); conditions: at 0.1 µM
# Sequence of Casein kinase II subunit alpha (Homo sapiens) (P68400 whole entry, looked up): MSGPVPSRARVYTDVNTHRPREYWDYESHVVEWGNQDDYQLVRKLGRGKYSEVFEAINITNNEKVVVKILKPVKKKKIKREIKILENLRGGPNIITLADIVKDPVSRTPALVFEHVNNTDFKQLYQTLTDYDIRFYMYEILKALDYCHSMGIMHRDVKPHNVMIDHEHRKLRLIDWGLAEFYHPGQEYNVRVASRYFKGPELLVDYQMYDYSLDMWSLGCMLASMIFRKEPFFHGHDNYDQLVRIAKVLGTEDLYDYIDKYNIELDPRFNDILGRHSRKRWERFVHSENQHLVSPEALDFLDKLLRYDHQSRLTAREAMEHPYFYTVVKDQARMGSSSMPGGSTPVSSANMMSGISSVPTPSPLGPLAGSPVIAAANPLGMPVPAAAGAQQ
# [15] = target: Casein kinase II subunit alpha (Homo sapiens) (UniProt P68400); conditions: at 1 µM
# [16] = target: T4, Inhibitor of nuclear factor kappa-B kinase subunit alpha (Homo sapiens) (UniProt O15111); conditions: at 0.1 µM
# T4 sequence (whole entry): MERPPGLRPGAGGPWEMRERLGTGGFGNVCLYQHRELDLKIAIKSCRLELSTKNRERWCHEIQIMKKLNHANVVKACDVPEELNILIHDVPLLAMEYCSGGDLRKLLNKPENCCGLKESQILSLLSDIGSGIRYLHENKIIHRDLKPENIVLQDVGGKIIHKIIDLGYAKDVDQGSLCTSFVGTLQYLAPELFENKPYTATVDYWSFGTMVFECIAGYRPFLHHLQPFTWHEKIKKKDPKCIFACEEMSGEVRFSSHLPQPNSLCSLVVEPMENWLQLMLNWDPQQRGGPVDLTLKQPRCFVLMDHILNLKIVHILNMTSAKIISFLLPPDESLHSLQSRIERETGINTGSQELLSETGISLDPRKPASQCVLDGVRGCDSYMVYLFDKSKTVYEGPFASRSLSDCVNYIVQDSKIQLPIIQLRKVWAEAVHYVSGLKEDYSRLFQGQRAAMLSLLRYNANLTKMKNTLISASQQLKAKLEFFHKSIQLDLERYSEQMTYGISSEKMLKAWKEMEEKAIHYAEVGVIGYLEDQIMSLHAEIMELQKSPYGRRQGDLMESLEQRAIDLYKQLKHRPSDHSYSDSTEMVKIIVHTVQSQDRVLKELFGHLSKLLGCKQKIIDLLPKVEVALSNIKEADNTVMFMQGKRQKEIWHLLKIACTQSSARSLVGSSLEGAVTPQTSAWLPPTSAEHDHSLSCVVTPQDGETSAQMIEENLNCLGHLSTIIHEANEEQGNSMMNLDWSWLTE
# [17] = target: T4, Inhibitor of nuclear factor kappa-B kinase subunit alpha (Homo sapiens); conditions: at 1 µM
# [18] = target: T5, Inhibitor of nuclear factor kappa-B kinase subunit beta (Homo sapiens) (UniProt O14920); conditions: at 0.1 µM
# T5 sequence (whole entry): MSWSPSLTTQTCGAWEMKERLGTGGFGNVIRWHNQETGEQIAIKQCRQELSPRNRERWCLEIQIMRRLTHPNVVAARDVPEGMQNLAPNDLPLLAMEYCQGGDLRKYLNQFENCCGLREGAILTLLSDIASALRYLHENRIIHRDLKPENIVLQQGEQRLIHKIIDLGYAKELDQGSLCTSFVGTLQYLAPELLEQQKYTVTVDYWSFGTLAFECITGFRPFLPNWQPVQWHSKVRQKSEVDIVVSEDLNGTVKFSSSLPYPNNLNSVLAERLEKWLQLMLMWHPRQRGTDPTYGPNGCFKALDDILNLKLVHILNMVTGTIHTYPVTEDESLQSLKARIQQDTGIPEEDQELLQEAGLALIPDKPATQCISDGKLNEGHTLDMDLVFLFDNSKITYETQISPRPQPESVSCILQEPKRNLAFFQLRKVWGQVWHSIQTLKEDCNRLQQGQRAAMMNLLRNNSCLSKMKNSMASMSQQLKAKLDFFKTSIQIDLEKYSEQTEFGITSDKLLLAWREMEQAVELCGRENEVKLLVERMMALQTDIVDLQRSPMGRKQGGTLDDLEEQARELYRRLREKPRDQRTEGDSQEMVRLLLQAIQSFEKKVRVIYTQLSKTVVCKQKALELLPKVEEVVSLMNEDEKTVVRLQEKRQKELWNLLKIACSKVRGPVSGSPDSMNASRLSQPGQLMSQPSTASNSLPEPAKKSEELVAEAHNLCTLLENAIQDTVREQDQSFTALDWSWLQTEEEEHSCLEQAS
# [19] = target: T5, Inhibitor of nuclear factor kappa-B kinase subunit beta (Homo sapiens); conditions: at 1 µM
# [20] = target: T6, Inhibitor of nuclear factor kappa-B kinase subunit epsilon (Homo sapiens) (UniProt Q14164); conditions: at 0.1 µM;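 note: mean inhibition of IKKε reported, from the GSK PKIS dataset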
# T6 sequence (whole entry): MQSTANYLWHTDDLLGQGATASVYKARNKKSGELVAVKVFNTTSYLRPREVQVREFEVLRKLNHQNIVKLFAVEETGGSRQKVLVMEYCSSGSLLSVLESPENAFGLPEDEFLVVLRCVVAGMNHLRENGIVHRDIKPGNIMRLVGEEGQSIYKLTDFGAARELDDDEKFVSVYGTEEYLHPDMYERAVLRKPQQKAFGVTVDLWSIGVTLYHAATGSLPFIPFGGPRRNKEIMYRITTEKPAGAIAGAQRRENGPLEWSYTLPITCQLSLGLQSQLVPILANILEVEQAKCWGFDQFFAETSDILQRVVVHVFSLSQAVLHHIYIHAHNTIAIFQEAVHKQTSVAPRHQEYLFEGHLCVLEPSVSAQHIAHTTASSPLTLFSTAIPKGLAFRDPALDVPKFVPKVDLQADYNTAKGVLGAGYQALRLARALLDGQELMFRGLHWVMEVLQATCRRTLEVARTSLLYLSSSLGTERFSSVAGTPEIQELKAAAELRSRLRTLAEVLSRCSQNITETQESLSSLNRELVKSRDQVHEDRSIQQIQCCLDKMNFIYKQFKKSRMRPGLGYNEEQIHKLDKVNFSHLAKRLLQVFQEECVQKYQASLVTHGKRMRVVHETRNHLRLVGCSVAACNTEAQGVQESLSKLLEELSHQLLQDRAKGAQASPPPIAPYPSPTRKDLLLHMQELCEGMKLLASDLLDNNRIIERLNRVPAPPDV
SMILES,inhibition [1] [%],inhibition [2] [%],inhibition [3] [%],inhibition [4] [%],inhibition [5] [%],inhibition [6] [%],inhibition [7] [%],inhibition [8] [%],inhibition [9] [%],inhibition [10] [%],inhibition [11] [%],inhibition [12] [%],inhibition [13] [%],inhibition [14] [%],inhibition [15] [%],inhibition [16] [%],inhibition [17] [%],inhibition [18] [%],inhibition [19] [%],inhibition [20] [%]
Cc1cccc2c1NC(=O)/C2=N\Nc1ccc(S(N)(=O)=O)cc1,0.72,-0.92,-1.02,2.47,1.9,1.83,3.28,-4.22,-2.85,0.78,1.88,-0.11,0.27,-0.53,0.34,2.87,0.58,2.93,3.79,3.32
COc1cc(N2CCN(C(C)C)CC2)ccc1Nc1nc(Nc2ccc(F)cc2C(N)=O)c2cc[nH]c2n1,2.22,-2.51,1.46,0.53,0.95,-1.34,2.71,0.5,-1.98,0.81,0.04,-0.73,-1.03,15.7,54.7,0.45,-0.19,2.59,3.32,0.77
CCCN1CCC(c2ccc(Nc3nc(Nc4cc(F)ccc4C(N)=O)c4cc[nH]c4n3)c(OC)c2)CC1,2.82,-0.15,12.7,3.82,3.17,2.18,13.3,-9.61,-8.79,-0.97,-2.44,0,0,32.4,70.3,2.7,18.7,0.13,7.11,6.68
COc1ccc(-c2cc3c(N)ncnc3o2)cc1,-1.89,-1.58,1.06,-1.98,-0.52,-0.57,0.07,-0.47,-0.47,9.34,0.27,0.92,-0.08,4.9,14.2,-1.6,-3.79,-0.63,6.4,-2.31
CN1CCC(n2cnc(-c3ccc(F)cc3)c2-c2ccnc(N)n2)CC1,2.49,-1.72,-1.48,1.81,5.12,4.38,27.1,1.13,3.14,-2.21,-3.49,0,-1.67,8.38,42.7,1.97,6.98,4.41,4.02,3.07
CCn1cc(-c2ccnc3[nH]ccc23)c(-c2cccc(NC(=O)Nc3ccc(OCc4ccccc4)cc3)c2)n1,-0.76,-3.33,-4.16,-0.66,0.08,-0.3,1.17,2.47,-1.05,-0.21,-4.04,-0.83,-0.59,9.36,-1.27,1.99,-6.8,4.3,5.23,-4.18
COC(=O)Nc1nc2ccc(Oc3ccc(NC(=O)Nc4cccc(Cl)c4)cc3)cc2[nH]1,0.02,-2.58,-2.98,-0.11,4.1,-0.7,3.93,3.19,-4.1,1.12,-0.57,0,0,4.68,1.84,-0.79,6.02,-0.04,1.06,4.59
